# Screening results as filed in PubChem BioAssay.
# ERa coact pot – ER-alpha (human) coactivator binding potentiation. coactivator binding (% of control), % at 25.6 µM. 86,000 compounds, 1.3% hits. P03372. TR-FRET ERalpha-LBD/SRC-Cy5 coactivator binding, 2 h; 100 = basal binding, no effect; in the data active = activity above about 200%;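 note: binding measured in presence of low estradiol as agonist stimulus; 0% = peptide alone without receptor and 100% = receptor with peptide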
# MT1-MMP txn act – MT1-MMP promoter transcription activation; HT1080 MT1-MMP promoter luciferase reporter, luminescence, overnight; stronger effect = higher value; activation factor at 10 µM; 86,000 compounds, 0.16% hits; AID 750;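 active = activation factor of at least 2 for MT1-MMP transcription at 10 µM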
# ERb coact inh – ER-beta (human) coactivator binding inhibition | TR-FRET ER-beta LBD / SRC1-Cy5 peptide binding; receptor agonist-loaded with 1 µM estradiol | inhibition, % at 25.6 µM | 86,000 compounds, 1.3% hits;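 active = compounds whose percent inhibition of the receptor-coactivator binding signal exceeds about 50% in the single-dose screen, limit read from the data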;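 note: 0% = receptor plus peptide wells without compound and 100% = peptide-only wells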
# MMP-13 inhibitor – blocks human MMP13 activity; P45452; MMP-13 fTHP FRET cleavage, Mca fluorescence; inhibition, % at 4 µM; 65,000 compounds, 0.07% hits;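 active = inhibition above the mean of compound-free control plate wells plus 3 SD, cut at about 14% in these data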;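 note: 0% = DMSO wells and 100% = wells with reference MMP-13 inhibitor after basal subtraction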
# Smad3 inh – inhibitors of human Smad3 transcription factor binding | P84022 | 88,000 compounds, 0.29% hits | TR-FRET Smad3/Dy647-FoxH1 peptide binding, europium anti-His | inhibition, % at 25 µM;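 active = compounds that reduce the energy-transfer binding signal between the protein and its labelled peptide by more than half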;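 note: 0% = Smad3 plus labelled peptide maximal FRET and 100% = peptide-only background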
# Target sequence (P84022 whole entry, looked up): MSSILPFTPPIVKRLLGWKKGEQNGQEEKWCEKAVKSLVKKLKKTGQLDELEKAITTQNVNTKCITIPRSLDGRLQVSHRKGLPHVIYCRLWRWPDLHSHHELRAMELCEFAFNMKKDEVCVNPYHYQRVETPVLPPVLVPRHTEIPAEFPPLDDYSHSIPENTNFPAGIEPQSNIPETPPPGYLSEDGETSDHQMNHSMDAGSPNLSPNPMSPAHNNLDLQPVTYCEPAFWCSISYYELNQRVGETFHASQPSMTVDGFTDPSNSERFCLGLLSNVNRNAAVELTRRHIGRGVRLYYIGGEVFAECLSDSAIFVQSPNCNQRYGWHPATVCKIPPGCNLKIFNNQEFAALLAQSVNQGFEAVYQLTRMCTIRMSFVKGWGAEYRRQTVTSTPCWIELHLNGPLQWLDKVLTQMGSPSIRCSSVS
# ERa coact inh – ER-alpha (human) coactivator binding inhibition; AID 629; inhibition, % at 25.6 µM; 86,000 compounds, 1.7% hits; P03372; TR-FRET ER-alpha LBD / SRC-1 peptide, estradiol-bound; in the data active = inhibition above about 50%;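 note: 0% = receptor plus peptide control and 100% = peptide only without receptor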
# * marks the source's active call; other numbers are inactive results; / = not tested or not shown; [ ] = dose if it differs, or a comment. Most compounds without a hit are left out; they make up all but 3.5% or so of the library.
SMILES,ERa coact pot,MT1-MMP txn act,ERb coact inh,MMP-13 inhibitor,Smad3 inh,ERa coact inh
c1cncc(Oc2cccc(Oc3cccnc3)c2)c1,90,1.2,98*[fluorescence artefact?],-1,-2,-8
O=C(CSc1oc(-c2ccco2)nc1S(=O)(=O)c1ccccc1)NCC1CCCO1 (centres undefined),/,1,/,4,/,/
CC1CC(C)(C)NC(C)c2ccccc21 (centres undefined),101,1.2,-9,-3,-7,-9
COCCN(Cc1ccccc1)P(=O)(O)c1ccccc1OCC(=O)O,262*[fluorescence artefact?],1.2,-1,-5,-6,1
O=C(COc1ccc(Cl)cc1)Nc1nc(-c2ccc(S(=O)(=O)N3CCOCC3)cc2)cs1,275*[fluorescence artefact?],1,19,/,2,12
CCOC(=O)c1c(C)[nH]c2cc(Br)c(O)cc12,110,1.2,-10,0,1,-1
Cc1ccc(NC(=O)NC2CCCCC2)cc1Cl,104,1.3,-5,0,-2,5
CN=c1scc(C)n1/N=C/c1ccc(O)c(O)c1O,17,0.9,100*[fluorescence artefact?],/,20,97*[fluorescence artefact?]
CCCC(=Nc1ccc(N)cc1)C1=C(O)C(C(=O)OC)C(C)(C)CC1=O (centres undefined),97,1.1,66*[fluorescence artefact?],/,3,-3
CCOc1ccccc1C(=O)Nc1cccc(-c2nnc(-c3ccccc3)o2)c1,317*[fluorescence artefact?],1.2,25,/,-13,39
COc1cccc(OCC(=O)Nc2c(C(=O)Nc3ccc(OC)cc3OC)oc3ccccc23)c1,220*[fluorescence artefact?],1.1,50*[fluorescence artefact?],1,13,73*[fluorescence artefact?]
Cc1cc(NC(=O)CN2CCN(Cc3ccccc3)CC2)nc2c1c(=O)oc1ccccc12,104,1.1,24,7,4,13
CCn1c(CC(=O)Nc2cccc(Cl)c2Cl)nnc1SCCOc1ccc(OC)cc1,90,1.2,-10,/,-11,-12
Cc1cc(C(=O)NC2=NCCS2)cs1,100,0.9,-5,0,22,-8
COc1cccc(OC)c1OCC(O)CN1CCN(c2ccccc2)CC1 (centres undefined),/,1,/,0,/,/
O=C(O)[C@H]1CCCC[C@@H]1c1c2ccc(=O)c(O)c-2oc2c(O)c(O)ccc12,/,/,/,/,101*,/
CC(=O)NC(c1ccco1)c1ccc2cccnc2c1O (centres undefined),72,0.5,59*[fluorescence artefact?],1,5,31
CC(NC(=O)Cn1c(=O)oc2cc(S(=O)(=O)N3CCCC3)ccc21)c1ccccc1 (centres undefined),104,/,5,/,-11,6
CC1(C)Cc2nc3sc4c(SCC(=O)NCc5ccccc5)ncnc4c3cc2CO1,431*[fluorescence artefact?],/,42,/,-25,28
Cc1ccc(C(OC(=O)c2ccco2)C(=O)NCc2cccs2)cc1 (centres undefined),118,1.1,4,5,-4,3
CCCCOC(=O)CSc1nnc(-c2cc(OC)c(OC)c(OC)c2)o1,100,1,2,0,2,-4
Cc1ccc(C)c(OCC(=O)Nn2c(C)nc3ccccc3c2=O)c1,105,1,-4,/,-2,-2
COc1ccc(C(=O)N(CN2CCCC2=O)c2ccccc2OC)cc1OC,/,1.1,/,3,/,/
C#CCNc1c(C)c(C)nc2ncnn12,108,1,-2,2,5,1
OCCN(Cc1ccccc1)CC1CC=CCC1 (centres undefined),109,1.1,3,2,13,4
O=C1c2ccccc2C(=O)N1CCOc1ccccc1,97,2.1*,-5,/,-2,-6
N#CCSc1nnc2sc3ccccc3n12,65,1,9,4,-6,87*[fluorescence artefact?]
N#Cc1c(N2CCCCC2)nc(N)c2c(N)nc3c(c12)CC(c1ccccc1)O3 (centres undefined),217*[fluorescence artefact?],1.1,29,/,-12,23
CC1(C)Cc2nc3sc4c(N(CCO)CCO)ncnc4c3cc2CO1,/,1.3,/,-97,/,/
Cn1c(SCC(=O)N2CCOCC2)nc2cccnc21,435*[fluorescence artefact?],1.3,22,2,-4,19
